The nature of test [1]: binders of probe aFSTL3 on microarray, primary screen, stem cell growth factor project, biochemical, small-molecule microarray, fluorescence 635/667 (AID 1064).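 Further: measures binding of the biotinylated anti-FSTL3 antibody to printed compounds.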 Particulars: higher = more signal.
Test [2] can be described thus: binders from COS7 lysate, DM2A8 probe, primary screen, torsin A project, cell lysate, small-molecule microarray, fluorescence 635/667 (AID 1065). Particulars: higher = more signal, COS7 lysate expressing mutant human TOR1A.
Test [3] is described as follows: binders of probe aFGF2 on microarray, primary screen, stem cell growth factor project, biochemical, small-molecule microarray, fluorescence 635/667 (AID 1067).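 Further: measures binding of biotinylated aFGF2 protein to printed compounds on slides; z-score merges feature fluorescence and signal-to-noise across triplicate slides.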 Particulars: higher = more signal.
Test [4] can be described thus: binders of probe aFGF10 on microarray, primary screen, stem cell growth factor project, biochemical, small-molecule microarray, fluorescence 635/667 (AID 1071).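 Further: score merges 667 nm spot intensity and signal to noise from triplicate slides.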 Particulars: higher = more signal.
In test [5] the target is Neurogenic locus notch homolog protein 2 (Homo sapiens) (UniProt Q04721). Nature of the test: Notch2 binders on small-molecule microarrays, primary screen, biochemical, small-molecule microarray, 635 nm fluorescence, stem cell growth factors (AID 1073). As to conditions: Notch2 binding, higher = more signal.
Neurogenic locus notch homolog protein 2 (Homo sapiens), sequence (Q04721 whole entry, looked up, canonical isoform): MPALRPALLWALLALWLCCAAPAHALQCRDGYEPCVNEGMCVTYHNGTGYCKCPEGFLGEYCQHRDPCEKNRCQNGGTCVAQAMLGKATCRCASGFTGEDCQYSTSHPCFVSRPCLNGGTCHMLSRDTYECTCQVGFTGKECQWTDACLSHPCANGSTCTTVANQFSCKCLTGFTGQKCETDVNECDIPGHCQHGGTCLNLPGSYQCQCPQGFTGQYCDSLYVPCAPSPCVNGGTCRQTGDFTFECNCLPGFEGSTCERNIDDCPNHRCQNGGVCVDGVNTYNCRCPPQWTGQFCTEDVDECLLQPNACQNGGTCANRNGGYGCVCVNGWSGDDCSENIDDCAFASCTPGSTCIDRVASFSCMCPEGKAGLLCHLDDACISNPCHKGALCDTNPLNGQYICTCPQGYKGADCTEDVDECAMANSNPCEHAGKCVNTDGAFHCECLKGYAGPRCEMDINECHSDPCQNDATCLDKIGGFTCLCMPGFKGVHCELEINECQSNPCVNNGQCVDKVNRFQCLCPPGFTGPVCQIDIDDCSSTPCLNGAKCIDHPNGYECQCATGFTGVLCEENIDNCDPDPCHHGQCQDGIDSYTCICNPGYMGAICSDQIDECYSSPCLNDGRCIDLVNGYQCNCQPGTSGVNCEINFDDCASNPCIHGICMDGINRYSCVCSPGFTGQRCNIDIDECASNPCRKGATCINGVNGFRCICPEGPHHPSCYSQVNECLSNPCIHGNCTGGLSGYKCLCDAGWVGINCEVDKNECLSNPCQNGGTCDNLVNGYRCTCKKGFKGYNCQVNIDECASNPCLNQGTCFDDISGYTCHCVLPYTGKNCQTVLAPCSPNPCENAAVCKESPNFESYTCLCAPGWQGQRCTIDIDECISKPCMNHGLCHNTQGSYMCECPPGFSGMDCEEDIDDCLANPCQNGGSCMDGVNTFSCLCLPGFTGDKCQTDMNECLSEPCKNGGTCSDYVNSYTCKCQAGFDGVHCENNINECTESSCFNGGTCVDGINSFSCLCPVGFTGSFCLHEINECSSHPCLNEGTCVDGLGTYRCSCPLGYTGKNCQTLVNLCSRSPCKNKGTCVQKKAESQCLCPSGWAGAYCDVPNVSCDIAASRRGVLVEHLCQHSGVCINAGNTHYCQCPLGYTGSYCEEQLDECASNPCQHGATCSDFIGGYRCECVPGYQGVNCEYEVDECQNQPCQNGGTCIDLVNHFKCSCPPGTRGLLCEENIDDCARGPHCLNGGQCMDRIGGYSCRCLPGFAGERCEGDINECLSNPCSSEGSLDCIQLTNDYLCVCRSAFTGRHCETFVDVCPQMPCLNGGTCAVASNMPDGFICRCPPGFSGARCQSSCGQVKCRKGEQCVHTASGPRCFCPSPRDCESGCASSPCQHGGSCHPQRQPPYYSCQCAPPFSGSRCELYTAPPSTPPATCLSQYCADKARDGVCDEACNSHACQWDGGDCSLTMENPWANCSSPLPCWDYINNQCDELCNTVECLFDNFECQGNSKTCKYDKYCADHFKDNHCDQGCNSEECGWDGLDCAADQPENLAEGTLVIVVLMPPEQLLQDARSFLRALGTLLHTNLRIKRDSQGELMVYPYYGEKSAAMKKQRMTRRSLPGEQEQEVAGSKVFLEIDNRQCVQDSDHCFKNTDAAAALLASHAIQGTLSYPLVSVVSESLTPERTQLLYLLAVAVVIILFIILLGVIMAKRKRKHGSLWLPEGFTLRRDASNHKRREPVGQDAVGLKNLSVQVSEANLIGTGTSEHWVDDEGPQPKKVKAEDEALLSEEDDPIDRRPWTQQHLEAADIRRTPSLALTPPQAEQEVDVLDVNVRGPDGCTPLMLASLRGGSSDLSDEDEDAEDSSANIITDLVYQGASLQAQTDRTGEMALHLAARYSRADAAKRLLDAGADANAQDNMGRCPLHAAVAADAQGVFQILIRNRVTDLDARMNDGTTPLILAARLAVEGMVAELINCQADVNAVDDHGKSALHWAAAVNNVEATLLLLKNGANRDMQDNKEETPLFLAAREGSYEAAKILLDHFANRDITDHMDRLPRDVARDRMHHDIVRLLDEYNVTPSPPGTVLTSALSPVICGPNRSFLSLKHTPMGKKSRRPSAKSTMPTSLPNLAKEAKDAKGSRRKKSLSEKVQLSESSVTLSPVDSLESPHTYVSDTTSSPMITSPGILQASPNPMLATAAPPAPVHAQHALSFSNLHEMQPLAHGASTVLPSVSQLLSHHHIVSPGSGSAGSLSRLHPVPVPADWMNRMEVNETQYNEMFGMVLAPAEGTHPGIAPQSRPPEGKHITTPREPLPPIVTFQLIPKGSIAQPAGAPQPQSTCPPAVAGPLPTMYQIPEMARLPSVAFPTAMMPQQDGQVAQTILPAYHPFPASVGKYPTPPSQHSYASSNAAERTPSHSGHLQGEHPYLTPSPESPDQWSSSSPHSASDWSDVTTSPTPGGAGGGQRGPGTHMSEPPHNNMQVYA
Test [6] has as its target Pro-neuregulin-1, membrane-bound isoform (Homo sapiens) (UniProt Q02297). Nature of the test: NRG1 binders on small-molecule microarrays, primary screen, psychiatric disease protein project, biochemical, small-molecule microarray, fluorescence 635/667 (AID 1075).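 Further: score combines 667 nm spot fluorescence with signal to noise.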 Particulars: NRG1 binding, 635 nm fluorescence, higher = more signal.
The subject of test [7] is Neuregulin-1 EGF-like domain. Briefly: binders of neuregulin-1 EGF-like domain, primary screen, biochemical, small-molecule microarray, 635 nm fluorescence (AID 1081).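 Further: binding of the protein to compounds printed on small-molecule microarray slides.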 As to conditions: small-molecule microarray binding, higher = more signal.
The nature of test [8]: FRG1 promoter luciferase signal modulators, primary screen, FRG1 inhibition for FSHD, cell-based, C2C12 myotubes, firefly/Renilla luciferase, luminescence (AID 1084). As to conditions: higher = more signal, called active from +8 up or from −8 down.
Test [9] can be described thus: binders of probe aFST on microarray, primary screen, stem cell growth factor project, biochemical, small-molecule microarray, fluorescence 635/667 (AID 1086).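 Further: score merges 667 nm fluorescence with signal-to-noise of each printed compound spot.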 As to conditions: higher = more signal.
Test [10] can be described thus: binders of probe aHhip on microarray, primary screen, stem cell growth factor project, biochemical, small-molecule microarray, fluorescence 635/667 (AID 1087).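 Further: score merges spot fluorescence at 667nm with spot signal to noise ratio.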 As to conditions: higher = more signal.
Test [11] deals with PRMT1 (protein arginine N-methyltransferase 1). Briefly: PRMT1 binders on small-molecule microarrays, primary screen, biochemical, small-molecule microarray, 635 nm fluorescence (AID 1088).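 Further: binding of Prmt1 protein to compounds spotted on small-molecule microarray slides.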 As to conditions: small-molecule microarray binding, higher = more signal.
Test [12] in a line: yeast growth modulation, basal conditions, primary screen, YJM789 clinical isolate, OD600, 24 h (AID 1089).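 Further: growth of clinical yeast isolate S. cerevisiae YJM 789 seeded 1000 cells per well; test concentration not given here.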 As to conditions: S. cerevisiae YJM789 growth, higher = more signal, called active from +8 up or from −8 down.
Test [13] in a line: fission yeast growth modulation, primary screen, strain 972, OD600, 24 h, no modulator (AID 1090).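 Further: basal condition with compound alone and no growth modifier present; test concentration not given here.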 As to conditions: S. pombe 972 growth, higher = more signal, called active from +8 up or from −8 down.
Test [14] can be described thus: S. cerevisiae growth modulation with rapamycin, primary screen, strain BY4716, OD600, 96 h (AID 1091). Further: test concentration not given here. Particulars: higher = more signal, called active from +8 up or from −8 down.
Test [15] has as its target Torsin-1A-interacting protein 2 (Homo sapiens) (UniProt Q8NFQ8). Briefly: LULL1 binders on small-molecule microarray, primary screen, cell lysate, human LULL1 lysate, 635/667 nm fluorescence (AID 1092).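 Further: probe is lysate of COS7 cells overexpressing human LULL1; score merges per-feature 667 nm fluorescence with signal-to-noise.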 As to conditions: hLULL1 lysate binding, 635 nm fluorescence, higher = more signal.
Test [16] in a line: E. coli growth modulation, two-sided OD650, primary screen, E. coli filamentation project, strain DRC41, 24 h (AID 1093).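 Further: MC1000 strain lacking acrAB efflux and sulA so SOS filamentation is blocked; test concentration not given here.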 As to conditions: OD650, 24 h, higher = more signal, called active from +8 up or from −8 down.
The nature of test [17]: small-molecule microarray binders of probe aLefty2, primary screen, biochemical, biotinylated probe, 635/667 nm fluorescence (AID 1094).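 Further: score merges spot fluorescence near 667 nm with spot signal-to-noise ratio.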 Particulars: higher = more signal.
For test [18], the system named is Noggin (protein binding on small-molecule microarray). Briefly: Noggin binders on small-molecule microarray, primary screen, biochemical, 635/667 nm fluorescence (AID 1095).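 Further: score merges 667 nm feature fluorescence with signal to noise over triplicate slides.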 As to conditions: 635 nm fluorescence, higher = more signal.
Test [19] addresses Neurogenic locus notch homolog protein 3 (Homo sapiens) (UniProt Q9UM47). Nature of the test: NOTCH3 binders on small-molecule microarray, primary screen, biochemical, 635/667 nm fluorescence (AID 1096). Particulars: NOTCH3 binding, 635 nm fluorescence, higher = more signal.
A short description of test [20]: small-molecule microarray binders of probe aEGFR, primary screen, biochemical, biotinylated probe, 635/667 nm fluorescence (AID 1097).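 Further: probe is a biotinylated anti-EGFR antibody binding compounds printed on slides; score combines fluorescence near 667 nm and signal to noise of each spot.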 As to conditions: higher = more signal.

Drawing on PubChem BioAssay, this text covers composite z-score and z-score for five compounds.

The source made the active and inactive calls.

Neurogenic locus notch homolog protein 3 (Homo sapiens), sequence (Q9UM47 whole entry, looked up): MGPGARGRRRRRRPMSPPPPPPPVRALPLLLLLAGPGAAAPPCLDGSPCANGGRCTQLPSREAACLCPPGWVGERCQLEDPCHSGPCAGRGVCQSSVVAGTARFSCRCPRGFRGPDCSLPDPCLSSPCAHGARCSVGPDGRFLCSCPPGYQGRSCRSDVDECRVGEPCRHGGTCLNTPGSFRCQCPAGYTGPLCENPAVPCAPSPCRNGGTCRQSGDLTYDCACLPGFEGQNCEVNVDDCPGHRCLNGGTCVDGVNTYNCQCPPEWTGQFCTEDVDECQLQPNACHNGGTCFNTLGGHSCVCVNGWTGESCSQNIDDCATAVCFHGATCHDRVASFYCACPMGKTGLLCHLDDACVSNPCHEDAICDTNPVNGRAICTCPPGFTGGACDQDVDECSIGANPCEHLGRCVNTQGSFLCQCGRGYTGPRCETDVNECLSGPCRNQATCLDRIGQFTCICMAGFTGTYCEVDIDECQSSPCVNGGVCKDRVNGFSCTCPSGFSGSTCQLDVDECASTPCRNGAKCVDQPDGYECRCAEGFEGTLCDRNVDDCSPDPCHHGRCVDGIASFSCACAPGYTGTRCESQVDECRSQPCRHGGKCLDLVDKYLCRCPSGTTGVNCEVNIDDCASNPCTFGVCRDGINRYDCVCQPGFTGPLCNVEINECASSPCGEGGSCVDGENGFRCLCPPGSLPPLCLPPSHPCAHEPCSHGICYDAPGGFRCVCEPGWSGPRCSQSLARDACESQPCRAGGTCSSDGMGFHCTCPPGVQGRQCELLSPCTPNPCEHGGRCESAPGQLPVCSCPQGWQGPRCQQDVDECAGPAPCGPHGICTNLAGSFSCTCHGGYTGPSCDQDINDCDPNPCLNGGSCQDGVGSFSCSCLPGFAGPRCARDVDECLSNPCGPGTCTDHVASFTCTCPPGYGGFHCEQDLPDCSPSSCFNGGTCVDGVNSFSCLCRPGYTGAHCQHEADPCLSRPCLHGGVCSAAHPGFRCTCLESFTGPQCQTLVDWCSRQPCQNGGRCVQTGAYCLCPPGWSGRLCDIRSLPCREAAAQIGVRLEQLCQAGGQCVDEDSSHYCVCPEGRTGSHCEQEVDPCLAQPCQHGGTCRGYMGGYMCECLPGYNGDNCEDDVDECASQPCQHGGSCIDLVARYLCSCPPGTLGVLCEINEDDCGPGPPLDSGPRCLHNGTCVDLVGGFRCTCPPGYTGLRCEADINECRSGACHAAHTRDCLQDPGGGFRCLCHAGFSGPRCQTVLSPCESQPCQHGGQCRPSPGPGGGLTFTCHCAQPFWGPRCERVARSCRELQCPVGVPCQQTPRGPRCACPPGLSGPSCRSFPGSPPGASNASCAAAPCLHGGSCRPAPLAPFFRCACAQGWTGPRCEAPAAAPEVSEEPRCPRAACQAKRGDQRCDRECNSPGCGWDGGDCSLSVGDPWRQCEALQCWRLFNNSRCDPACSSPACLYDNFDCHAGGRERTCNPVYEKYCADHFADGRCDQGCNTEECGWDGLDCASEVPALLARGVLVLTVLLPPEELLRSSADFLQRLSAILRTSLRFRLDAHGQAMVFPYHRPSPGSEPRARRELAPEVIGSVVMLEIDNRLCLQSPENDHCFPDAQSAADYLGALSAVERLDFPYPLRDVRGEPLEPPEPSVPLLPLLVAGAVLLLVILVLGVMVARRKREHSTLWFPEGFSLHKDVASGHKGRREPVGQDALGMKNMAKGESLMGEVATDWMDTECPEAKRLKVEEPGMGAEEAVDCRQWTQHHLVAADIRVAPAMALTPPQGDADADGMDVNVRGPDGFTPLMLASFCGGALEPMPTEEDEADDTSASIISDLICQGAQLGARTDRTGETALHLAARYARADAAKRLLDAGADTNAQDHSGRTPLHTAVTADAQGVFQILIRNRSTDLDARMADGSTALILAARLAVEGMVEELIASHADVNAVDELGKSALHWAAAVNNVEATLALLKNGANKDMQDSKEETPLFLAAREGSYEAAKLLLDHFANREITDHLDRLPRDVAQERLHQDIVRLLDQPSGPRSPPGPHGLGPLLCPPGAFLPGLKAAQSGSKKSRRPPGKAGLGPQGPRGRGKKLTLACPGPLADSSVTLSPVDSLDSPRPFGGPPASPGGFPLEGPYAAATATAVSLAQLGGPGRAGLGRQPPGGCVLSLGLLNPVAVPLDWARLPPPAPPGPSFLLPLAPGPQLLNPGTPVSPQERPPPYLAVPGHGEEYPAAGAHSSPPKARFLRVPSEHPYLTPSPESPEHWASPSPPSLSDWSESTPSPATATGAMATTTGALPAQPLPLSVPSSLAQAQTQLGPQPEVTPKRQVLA

On to `COc1c(C)cc(-c2cc3c(c(CCc4ccccc4)n2)[Si](C(C)C)(C(C)C)OC3)cc1C`, for which the composite z-score is -0.496 in test [1]; 1.49 in test [2]; -0.125 in test [3]; 0.358 in test [4]; 0.364 in test [5]; -0.355 in test [6]. Moreover, the composite z-score in test [7] is 0.578; in [9], 0.287; in [10], -0.0346; in test [11], 1.42; in [15] it was 0.778; in test [17], -0.0866. Moreover, the composite z-score in test [18] came out at 0.288; in test [19], 0.34; in test [20], 0.0068. Moreover, the z-score in [8] is -0.14 (inactive); in test [12], -0.819 (inactive); in [13] it was -1.57 (inactive); in [14], -0.618 (inactive); in [16], 2.29 (inactive).
Consider `C[N+](C)(C)CCCCNC(=O)[C@@H]1C[C@@H]2C(=O)NCC(=O)N2[C@@H]1c1cccc(OCCO)c1`, for which the composite z-score in [1] is -0.501; in test [2], 2.04; in test [3], -0.085; in test [4], 1.05; in [5] it was -0.544; in [6] it was 1.22. Also, the composite z-score in test [7] is 1.34; in test [9] it was 0.432; in test [10] it was 0.167; in test [11], 1.39; in test [15], 2.47; in test [17] it was -0.0607. Further, the composite z-score worked out at 1.88 in test [18], 1.14 in [19] and 0.0526 in test [20]. Moreover, the z-score in [8] is -0.53 (inactive); in [12], 2.16 (inactive); in test [13], -0.823 (inactive); in [14], -1.89 (inactive); in [16] it was 1.73 (inactive).
Take `C=CC[C@]1(C(=O)N2CCCCC2)COC(c2ccc(OCCCO)cc2)=N1`: the composite z-score in [1] is 0.892; in [2], 0.586; in test [3], -0.153; in test [4] it was -1.44; in [5], -1.58; in test [6], 1.05. Besides, the composite z-score in test [7] is 0.796; in [9] it was -0.329; in test [10], -0.251; in [11], 0.517; in test [15] it was 2.43; in [17], 0.0499. Moreover, the figures for the composite z-score in test [18], in test [19] and in test [20] were 0.452, -0.904 and -0.0933, respectively. Besides, the z-score is -2.05 (inactive) in test [8]; -0.485 (inactive) in test [12]; -5.08 (inactive) in test [13]; -2.75 (inactive) in [14]; 1.16 (inactive) in [16].
Take `COc1ccc([Si](C)(C)[C@@H]2[C@@H](CC(=O)N3CCC[C@H]3CO)O[C@]3(C(=O)N(Cc4ccc(I)cc4)c4ccccc43)[C@H]2C)cc1`: the composite z-score in test [1] is 0.035; in [2], 0.356; in test [3], -0.142; in test [4], 0.254; in test [5], 0.806; in [6], 0.805. The composite z-score came to 1.22 in test [7]; 0.357 in [9]; 0.281 in test [10]; 1.56 in test [11]; 1.53 in [15]; 0.0662 in [17]. In addition, the composite z-score in [18] was found to be 0.982; in test [19] it was 1.13; in [20] it was 0.0152. For the same compound, the z-score in [8] is -1.71 (inactive); in test [12], -1.41 (inactive); in test [13], -0.398 (inactive); in test [14] it was -0.309 (inactive); in test [16] it was 2.22 (inactive).
Consider `COC(=O)C(CC#Cc1ccc2c(c1)[C@]1(C(=O)N2)[C@H](c2ccccc2OCCO)N2[C@H](c3ccccc3)[C@H](c3ccccc3)OC(=O)[C@H]2[C@@H]1C(=O)N1CCCCCCC1)C(=O)OC`, for which the composite z-score worked out at 4 in test [1]; 2.62 in test [2]; 0.984 in [3]; 1.28 in [4]; 1.54 in test [5]; 2.17 in [6]. The composite z-score is 0.982 in test [7]; 3.71 in [9]; 2.52 in test [10]; 1.53 in test [11]; 4.89 in test [15]; 1.93 in [17]. Besides, the composite z-score in test [18] turned out to be 2.02; in [19] it was 1.09; in test [20], 1.44. Also, the z-score in test [8] is 0.62 (inactive); in test [12] it was 0.349 (inactive); in test [13], 0.958 (inactive); in [14], 1.06 (inactive); in test [16], 1.83 (inactive).
